Rows were chosen to be rich in hits. Some 0.99% of all compounds tested hit in one or more screens of this group.
AMA1 RON2 block: qHTS for Inhibitors of AMA1-RON; Towards Development of Antimalarial Drug Lead: Primary Screen. Plasmodium falciparum AMA1 (3D7) - RON2 peptide interaction. Potency, µM (doses to about 58.2 µM), inactives show top-dose activity change, negative = inhibition, most hits filed as inhibitors. 0.2% of 360,000 active. AlphaScreen AMA1-biotinylated RON2 peptide binding;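 further: potency means the concentration at half of the fitted maximal effect; 0% = vehicle wells and -100% = peptide control; nearly all actives have a fitted effect of over 45% in size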
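AMA1 (3D7) with his tag at 25 nM final met compounds first, then biotinylated RON2 peptide at 25 nM; detection used donor plus acceptor beads, 10 µg/mL apiece, read by AlphaScreen after 30 min at room temperature.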
AmpC inh detg: qHTS Inhibitors of AmpC Beta-Lactamase (assay with detergent); P00811; AmpC hydrolysis of nitrocefin, absorbance 480 nm, 0.01% Triton; Potency, µM (series often up to 114 µM), for the others: at the highest dose activity change, negative = inhibition, hits mostly inhibitors; 0.041% of 370,000 active; AID 485294, 2010;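 further: potency means the concentration at half of the fitted maximal effect; 0% = no-compound wells and -100% = no-enzyme wells; nearly all actives have a fitted effect of over 25% in size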
Target sequence (P00811 whole entry, looked up): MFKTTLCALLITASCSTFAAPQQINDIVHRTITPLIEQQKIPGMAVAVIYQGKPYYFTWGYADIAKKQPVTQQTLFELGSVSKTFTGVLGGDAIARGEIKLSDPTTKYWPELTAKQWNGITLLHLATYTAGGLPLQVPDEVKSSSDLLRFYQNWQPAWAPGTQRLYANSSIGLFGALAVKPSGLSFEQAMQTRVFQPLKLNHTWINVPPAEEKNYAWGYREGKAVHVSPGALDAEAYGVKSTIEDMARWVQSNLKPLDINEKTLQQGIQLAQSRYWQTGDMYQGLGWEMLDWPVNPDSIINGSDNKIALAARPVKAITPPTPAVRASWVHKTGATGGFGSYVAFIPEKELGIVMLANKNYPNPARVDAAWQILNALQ
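20 mM phosphate pH 7.0 + 0.01% (detergent screen) or 0.0001% Triton X-100; 5.3 nM AmpC reagent; cpd preinc 15 min RT; nitrocefin (800 uM stock) to start; A480 q20 s × 4 min; Activity was normalised to no-enzyme and no-compound control wells.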
SARS PLpro yeast-1: qHTS of Yeast-based Assay for SARS-CoV PLP. S. cerevisiae expressing SARS-CoV PLpro, growth rescue. Potency, µM (doses to about 32.9 µM), for the others: at the top dose activity, positive = growth rescue, hits mostly activators. 0.19% of 330,000 active; calls by dose curve; further: potency means the concentration at half of the fitted maximal effect; 0% is about no effect; nearly all actives have a fitted effect of over 55% in size
AmpC no deterg: qHTS Inhibitors of AmpC Beta-Lactamase (assay without detergent); 0.52% of 330,000 active; Potency, µM (titrated, usually from 57.1 µM), without a hit: at the top dose activity change, negative = inhibition, most hits filed as inhibitors; AmpC nitrocefin hydrolysis, absorbance 480 nm, 0.0001% Triton; AID 485341, 2010; P00811;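 further: potency means the concentration at half of the fitted maximal effect; plate controls were no compound for no effect and no enzyme for full effect; nearly all actives have a fitted effect of over 20% in size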
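AmpC (5.3 nM in the dispensed reagent) in 20 mM phosphate pH 7.0 with 0.01% (detergent screen) or 0.0001% Triton X-100 was preincubated with compounds for 15 min at room temperature. Nitrocefin was then added from an 800 uM solution, and hydrolysis was followed at 480 nm.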
NS1 function inh: qHTS Assay for Inhibitors of Influenza NS1 Protein Function. Potency, µM (top dose mostly 46.1 µM), for inactives: top-dose activity, positive = more growth. 0.4% of 270,000 active; calls by dose curve; further: potency means the concentration at half of the fitted maximal effect; actives are rising curves; nearly all actives have a fitted effect of over 50% in size
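OD600 was taken as the measure of yeast growth restored by compound in an NS1-expressing S. cerevisiae strain. Cells had been washed out of glucose medium and diluted 1:100 into galactose -URA medium, pH 6.0.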
SARS PLpro yeast-2: qHTS of Yeast-based Assay for SARS-CoV PLP: Hit Validation; calls only; 19% of 1,000 active; AID 652038, 2013; yeast expressing SARS-CoV PLpro, growth phenotype rescue; shares compounds with SARS PLpro yeast-1; call rule not given here
Starred values were filed as active, the others as inactive; i = inactive; ? = inconclusive; . = no result shown; + = active, no number; [ ] = another dose, or the depositor's remark. Unless noted, the call rests on the fitted dose curve; in most records, active means well fitted curve in the direction sought with a large enough effect; inconclusive means small, poorly fitted or top-dose-only effect, or another doubt; inactive means no such curve, though single readings can be large; an effect the other way counts as inactive or inconclusive.

SMILES | AMA1 RON2 block | AmpC inh detg | SARS PLpro yeast-1 | AmpC no deterg | NS1 function inh | SARS PLpro yeast-2
CC(C)(C)c1nnc(N/N=C/c2ccccc2O)n(N)c1=O | 11% | 3% | 3.2µM* | -38% | -34% | i
COc1ccc(CC(=O)NC2CC(=O)N(c3ccc4c(c3)OCCO4)C2)cc1 (stereo not given) | . | -4% | . | . | . | .
Cc1ccc(N(C(=O)c2ccc3c(c2)OCO3)C2C=CS(=O)(=O)C2)cc1C (stereo not given) | -17% | -1% | . | 55% | 5% | i
CCOC(=O)C1CCN(C(=O)CN(c2cc(Cl)ccc2OC)S(=O)(=O)c2ccccc2)CC1 | 12% | -4% | ? | 130% | 3% | i
O=C1C(c2ccccc2)=C(N2CC2)c2ccccc21 | 28µM* | ? | ? | -13% | -45% | i
COc1ccccc1NC(=O)CSc1nc(O)cc(=O)n1C | 6% | -1% | 2% | -25% | ? | .
Nc1nc(SCC(=O)OCc2ccccc2)[nH]c(=O)c1NC(=O)c1ccco1 | 12% | -15% | ? | -8% | -27% | i
C[C@H](CO)N1C[C@H](C)[C@@H](CN(C)Cc2ccc(C(=O)O)cc2)Oc2c(NC(=O)Cc3ccccc3)cccc2C1=O | 3% | . | 11µM* | -22% | . | i
O=C1/C(=C\c2cccc(O)c2O)SC(=S)N1Cc1ccccc1 | -6% | -15% | -9% | -41% | -18% | .
Cc1ccc(N(Cc2cc3ccccc3[nH]c2=O)C(=O)c2cccc(Cl)c2)cc1 | . | -1% | . | . | . | .
COc1ccc(N2CC(NC(=O)C3CC3)CC2=O)cc1 (stereo not given) | . | 1% | . | . | . | .
Cc1onc(-c2c(F)cccc2Cl)c1C(=O)NCc1ccccc1 | 3% | -2% | 2% | 2% | 19% | .
Cc1cc(-n2ccnc2)n2c(nc3ccccc32)c1C#N | 3% | 2% | ? | -11% | 5% | ?
CC(=O)Nc1ccc(S(=O)(=O)N(C)CC(=O)OCC(=O)NNC(=O)c2ccccc2F)cc1 | 42% | ? | -3% | -27% | . | .
COc1ccc(/C=N/NC(=O)CN(CCc2ccccc2)S(=O)(=O)c2ccc(NC(C)=O)cc2)cc1OC | 22% | -2% | 3.5µM* | 20% | 13% | i
Cc1ccccc1S(=O)(=O)Cc1ccc(C(=O)NCCCN2CCN(C)CC2)o1 | 3% | -7% | ? | -1% | 6% | i
Brc1ccc(-c2cc3c(N4CCN(c5ccccc5)CC4)nccn3n2)cc1 | . | 13% | . | . | . | .
S=C(NCCc1ccccc1)Nc1ccccn1 | -4% | 0% | 5.6µM* | -45% | -2% | +
O=C(Nc1ccc(F)c(F)c1)c1ccccc1-c1ccccc1 | 9% | -5% | 14µM* | -25% | 0% | i
Cc1ccc(-c2cc(C(=O)NCc3cnn(C)c3C)c3cc(Br)ccc3n2)cc1 | -13% | 17% | ? | 70% | 8% | i
CC(=O)Nc1ccc(/C(C)=N/Nc2nc(N3CCOCC3)nc(N3CCOCC3)n2)cc1 | 8% | 9% | 1% | -4% | . | .
CCc1ccc(NS(=O)(=O)c2ccc3[nH]cc(C(=O)N4CCc5ccccc54)c(=O)c3c2)cc1 | -2%[11.6 µM] | ? | -18% | -16% | -39% | .
O=C(O)CCc1ccc(-c2ccc(F)cc2)n1CC(=O)O | 1% | 2% | 9% | -22% | 11% | .
CC(C)CNC(=S)NC(=O)c1ccccc1Cl | 12% | -2% | ? | -8% | 10% | i
Cc1cccc(Oc2ccccc2NS(=O)(=O)c2ccc(CCC(=O)O)cc2)c1 | -8% | -9% | 2.2µM* | -52% | . | i
SMILES | AMA1 RON2 block | AmpC inh detg | SARS PLpro yeast-1 | AmpC no deterg | NS1 function inh | SARS PLpro yeast-2
CCOC(=O)COc1c(Cl)cc(C2NC(=S)NC(c3ccccc3)=C2C(C)=O)cc1OCC (stereo not given) | -3% | 1% | ? | -4% | -1% | i
COc1ccc(S(=O)(=O)N(CCc2ccccc2)CC(=O)O)cc1Cl | 63% | -3% | ? | -10% | -6% | i
CCc1ccccc1NC(=S)N(CCCN1CCOCC1)Cc1cccs1 | 0% | 1% | ? | 60% | 1% | i
Cc1nc(N/N=C\c2ccc3c(c2)OCO3)sc1C | 74% | ? | 7.1µM* | -27% | -31% | +
COc1cccc(NC(=S)NCCC(c2ccccc2)c2ccccc2)c1 | -2% | 4% | 27% | -30% | 11% | .
O=c1c2ccccc2ncn1CCCSc1ccccc1 | 13% | -1% | ? | -5% | -44% | i
Cc1cccc(NC(=O)NCC(c2cccnc2)N2CCOCC2)c1 (stereo not given) | 7% | -13% | 18µM* | -15% | 0% | i
O=C(O)CCc1c2ccc(=O)c(O)c-2oc2c(O)c(O)ccc12 | . | . | . | . | -2% | .
CC1(C)[C@@H]2CC[C@]1(C)CN(CCC[N+](C)(C)C)C2 | . | . | . | . | -3% | .
O=c1cccc2n1CC1CC2CN(Cc2ccc3c(c2)OCO3)C1 (stereo not given) | 17% | ? | ? | -5% | -2% | ?
CCCn1c(=O)c2sccc2n2c(CCCC(=O)N3CCN(c4cccc(Cl)c4)CC3)nnc12 | . | 17% | . | . | . | .
Cc1cc(C(=O)N[C@H](c2ccccc2)[C@@]2(C)C[C@@H]2[C@@H](C)C(=O)Nc2ccc3ccccc3c2)no1 | 11% | ? | 14% | -3% | 8% | .
CCCC(=O)N(c1ccc2oc(-c3ccccc3)c(C(=O)OCC)c2c1)S(=O)(=O)c1ccc(C)cc1 | . | 16% | . | . | . | .
O=C(CCCn1c(=O)[nH]c2cc(Cl)ccc2c1=O)NCC1CCCO1 (stereo not given) | -2% | ? | -2% | -18% | 6% | .
O=C(Cn1cnc2c(nnn2Cc2ccccc2F)c1=O)NCC1CCCO1 (stereo not given) | 8% | 7% | ? | -18% | ? | i
COc1ccc(Cl)cc1NC(=O)COC(=O)/C=C/c1c(C)nn(C2CCS(=O)(=O)C2)c1Cl (stereo not given) | 2% | 1% | ? | 78% | 8% | i
CC1CC1C(=O)N(C)CC(=O)Nc1ccc(Cl)c(C(F)(F)F)c1 (stereo not given) | 0% | -9% | ? | -7% | . | i
Cc1ccc(NC(=O)c2cc(C)nc3c2c(C)nn3-c2cccc(Cl)c2C)c(C)c1 | . | 2% | . | . | . | .
O=C1c2ccccc2NC(c2ccc(-c3cccc([N+](=O)[O-])c3)o2)N1O (stereo not given) | 46% | -7% | 10µM* | ? | ? | +
O=c1c(N2CCOCC2)nsnc1N1CCOCC1 | -3% | -14% | ? | -1% | 4% | i
Cc1cc(/C=N/n2c(COc3ccccc3C)nc3ccccc3c2=O)c(O)c([N+](=O)[O-])c1 | ? | 7% | 3.5µM* | -18% | ? | +
COc1cccc(-n2nnc3c(=O)n(CC(=O)OCc4ccccc4)cnc32)c1 | 2% | 16% | ? | -16% | 13% | i
